Measured values published in PubChem BioAssay AID1159614 (National Center for Advancing Translational Sciences (NCATS), 2016).
Screen size: about 45,000 compounds; about 65 (0.1%) were called active. The call rests on the fitted dose curve; in most records, active means well fitted activation curve with a large enough effect; inconclusive means small, poorly fitted or top-dose-only effect; inactive means no such curve, though single readings can be large or run the other way. This excerpt belongs to a sample that is enriched for actives.

Each compound was assayed against Galactocerebrosidase (Homo sapiens) (UniProt P54803) (assay: A Novel Cell-Based Assay to Identify Small Molecules for B -Galactocerebrosidase). Conditions: 145M-Twi-hGALC-G270D cells (Twitcher mouse brain line with human GALC G270D), HMU-beta-Gal fluorescence, 48 h; series mostly up to 57.5 µM; activation: at the top concentration.
Description: Lysosomal storage diseases (LSDs) are caused by genetic mutations in genes encoding proteins important for normal lysosomal function. Globoid cell leukodystrophy (GLD), mostly known as Krabbe disease, is a prototype of the neurological LSDs caused by deficiency of beta-galactocerebrosidase (GALC). In brain specimens of GLD patients, psychosine levels are substantially elevated. At elevated concentrations, psychosine becomes cytotoxic to neuronal cells, particularly to oligodendrocytes (OLG), neural cells responsible for myelin formation. Therefore, the biochemical disturbances in GLD are manifested by different degrees of brain demyelination resulting in a broad spectrum of neurological manifestations. Most of the FDA-approved therapies are based on enzyme replacement therapeutic (ERT) agents, which treat non-neurological symptoms of Gaucher disease, Fabry disease, few mucopolysaccharidoses and Pompe disease. Unfortunately, in GLD, a primarily neurological LSD, ERT agents, as large molecular weight molecules unable to cross the blood-brain barrier, which makes this an inefficacious therapeutic approach. In GLD, increasing the residual GALC activity just above the critical threshold (~10% of wild type enzymatic activity), the cytotoxic levels of psychosine will be reduced, avoiding the OLGs apoptosis and the subsequent demyelination process. This will translate in disease stabilization and amelioration of GLD patient symptoms.
A cell-based assay in 1,536-well plate format was developed to implement a quantitative high-throughput screening (qHTS) assay using GLD-disease relevant cells to identify small molecules that produce enhancements of the residual enzymatic activity levels of mutants GALC found and prevalent in GLD patients. Compounds that are active may therefore have some therapeutic application for GLD. After the treatment of live cells for a determined period, using a fluorescent GALC specific substrate, the mutant residual GALC activity is measured. This cell-based qTHS assay was used to screen part of the MLPCN library for small molecule able to increase the mutant GALC enzymatic activity. In this assay, increased fluorescent signal corresponds to enhanced levels of mutant GALC residual enzymatic activity. Activation is the desired outcome for this assay.
NIH Chemical Genomics Center [NCGC]
NIH Molecular Libraries Probe Centers Network [MLPCN]
Assay Submitter (PI): Gustavo Maegawa MD,PhD, University of Florida, Gainesville, FL
2)#Two cell lines were established for the assay: 145M-Twi-hGALC-G270D (brain-derived Twitcher cell line stably expressing human GALC-G270D) and 145M-Twi-hGALC-WT (same 145M-Twi stably expressing human GALC wild type). The Twitcher is the murine C57B/6 model for GLD with naturally occurring homozygous nonsense GALC mutation. The 145M-Twi cell line was established at Maegawa lab (Ribbens J et al 2014).
a.#Media: DMEM/F12 (1:1) with 10% fetal bovine-serum (FBS) with penicillin/streptomycin (PS-1X - 100 I.U./mL of penicillin+100 ug/mL of streptomycin).
b.#The 6-Hexadecanoylamino-4-methylumbelliferyl-b-D-galactoside (HMU-B-gal) substrate was prepared as per Wiederschain et al 1992. Using 20-mL borosilicate tubes, 2.20 mg of HMU-b-Gal was added in each tube to prepare substrate-film with a final air-nitrogen stream evaporation to remove all diluent solvents.
c.#The HMUb-Gal substrate buffer consists of 0.2 M Na2HPO4 (sodium phosphate dibasic)/ 0.1 M Citric Acid with the pH adjusted to 5.2 using HCl. Sodium Azide at 0.02% and Sodium Taurocholate (NaTC) at 1 mg/mL were added to this substrate buffer.
d.#The HMU-b-Gal stopping buffer consist of 0.5 M NaHCO3 (sodium bicarbonate) /0.5 M Na2CO3 (sodium carbonate). […] Triton X-100 at 0.25% was added.
4)#Preparation of HMU-b-Gal substrate tubes
Adding 18.6 mL of the HMUb-Gal substrate buffer to each 20-mL tube (2.20 mg of HMU-b-Gal) will reach a concentration of 0.2 mM. Vortex well the tube until the solution is fully homogenized (clear cloudy solution). […]
Further: 0% is about no effect; nearly all actives have a fitted effect of over 65% in size.

Galactocerebrosidase (Homo sapiens), sequence (P54803 whole entry G286D): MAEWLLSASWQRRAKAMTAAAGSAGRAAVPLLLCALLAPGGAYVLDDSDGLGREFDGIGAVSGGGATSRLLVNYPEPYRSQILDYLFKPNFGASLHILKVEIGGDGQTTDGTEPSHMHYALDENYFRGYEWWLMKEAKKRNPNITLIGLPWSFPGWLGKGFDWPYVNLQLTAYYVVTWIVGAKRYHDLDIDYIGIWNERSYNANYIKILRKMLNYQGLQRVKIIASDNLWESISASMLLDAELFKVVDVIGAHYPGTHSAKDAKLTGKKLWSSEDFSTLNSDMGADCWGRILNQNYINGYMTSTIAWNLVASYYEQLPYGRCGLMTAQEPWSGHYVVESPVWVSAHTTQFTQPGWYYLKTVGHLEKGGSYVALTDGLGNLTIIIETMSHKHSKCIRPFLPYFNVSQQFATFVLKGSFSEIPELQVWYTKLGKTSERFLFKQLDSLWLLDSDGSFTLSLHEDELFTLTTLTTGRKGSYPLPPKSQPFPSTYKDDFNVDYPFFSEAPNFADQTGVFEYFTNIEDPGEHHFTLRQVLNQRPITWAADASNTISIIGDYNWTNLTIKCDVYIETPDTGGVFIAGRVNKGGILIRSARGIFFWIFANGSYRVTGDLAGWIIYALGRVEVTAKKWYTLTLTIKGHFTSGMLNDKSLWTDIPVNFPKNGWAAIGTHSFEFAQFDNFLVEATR

activation, inactive:
O=C(NCc1ccccc1)c1cccc(NC(=O)N2CCSc3ncccc32)c1 -9.3%
O=C(Nc1ccc(S(=O)(=O)N2CCC(c3nc4ccccc4s3)CC2)cc1)c1ccccc1F -7.74%
Cc1c(C(=O)N2CCCC2)oc2c1-c1nn(CC(=O)NCc3ccc(OC(C)C)cc3)cc1CC2 -10.3%
CCCSc1nc2sc3c(c2c(=O)n1-c1cccc(Br)c1)CC(C)(C)OC3 -5.57%
CCOc1cc(C(=O)Nc2nnc3n2CCS3)cc(OCC)c1OCC -19.3%
Cc1ccc(C)c(Cn2c(CCCNC(=O)C3CCCCC3)nc3ccccc32)c1 -11.7%
O=C(CCS(=O)(=O)c1ccc2c(c1)NC(=O)CO2)Nc1cccc(C(F)(F)F)c1 -4.39%
Cc1ccc2c(c1)-c1c(cnn1CC(=O)Nc1ccccc1C#N)CO2 -5.88%
CCCn1c2ccccc2c2cnn(CC(=O)N(C)c3ccccc3CC)c(=O)c21 0.489%
Cc1ccc2cccc(NC(=O)c3ccc(OC(C)C)cc3)c2n1 -11.4%
Cc1ccc(Cl)cc1N1CCN(C(=O)c2cnc3c(-c4ccc(F)cc4)c(C)nn3c2C)CC1 -9.19%
O=C(O)c1c(CNCc2cccc(F)c2)c2ccccc2n1Cc1ccccc1 -5.18%
Cc1ccc(-n2ncc3c(=O)n(Cc4cccc(C(F)(F)F)c4)cnc32)cc1C -13.3%
COc1ccc(CNC(=O)c2ccc(NC(=O)N3CC4CCCN4c4ccccc43)cc2)cc1 (stereo unspecified) -12.2%
CCc1cccc(C)c1NS(=O)(=O)c1c(C)nc2sccn2c1=O -9.4%
CCOC(=O)Cn1c(=O)n(C2CCCCC2)c2nc(-c3cccc(OC)c3)nc(C(N)=O)c21 -10.1%
Cc1ccc(Oc2c(C(F)(F)F)oc3c(CN4CCCCC4)c(O)ccc3c2=O)cc1 -11.8%
COc1ccc(Cl)cc1NC(=O)C(C)Sc1nc2c(c(=O)[nH]1)CCCC2 (stereo unspecified) 5.09%
COc1ccc2cc(CNc3ccc(OC)c(OC)c3)c(=O)n(CC(=O)Nc3ccccc3F)c2c1 -18.6%
CCOC(=O)c1nnn(CC(=O)NC(=O)Nc2ccccc2F)c1C(=O)OCC -12.9%
Cc1ccc(-c2nc3ccccn3c2Nc2c(C)cccc2C)o1 -10.6%
CN1C(=O)c2ccccc2Sc2ccc(NC(=O)Cc3ccc(Cl)cc3)cc21 -9.11%
CCOC(=O)c1ccccc1NC(=O)c1sc2nc(-c3ccc(F)cc3)cn2c1C -13.4%
Cc1ccccc1OCC(=O)Nc1c(C(=O)Nc2ccccc2F)oc2ccccc12 -15.2%
Cc1ccccc1C(=O)Nc1nnc(S(=O)(=O)N(C)c2ccc(Cl)cc2)s1 6.13%
Cc1ccc(-c2nnc3c4ccccc4c(C)nn23)cc1NC(=O)c1cccc(Br)c1 -7.24%
COc1ccc(C2C(=O)N(C3CCCCC3)CC(=O)N2Cc2ccccc2Cl)cc1OC (stereo unspecified) -7.68%
CC(=O)c1ccc(NC(=O)CSc2nc(-c3ccccc3F)nc3c2c(=O)n(C)c(=O)n3C)cc1 -7.96%
Oc1ccc(-c2nc3ccc(Cl)cn3c2Nc2ccc3c(c2)OCO3)cc1 -17%
Cn1c(=O)c2c(nc(Oc3ccc(C#N)cc3)n2Cc2ccc(Cl)cc2Cl)n(C)c1=O -1.55%
CCOC(=O)c1c(C)[nH]c(C)c1S(=O)(=O)NCC(=O)NCc1cccc(C)c1 -12.1%
Cc1ccc(S(=O)(=O)NC2(C(F)(F)F)NC(=O)N(CCc3ccccc3)C2=O)cc1 (stereo unspecified) -13.9%
Cc1cc(C)c(NC(=O)CSc2nc3nccnc3c(=O)n2CCc2c[nH]c3ccccc23)c(C)c1 -6.62%
COc1ccc(CC(=O)Nc2nnc3n2CCS3)cc1OC 14.6%
CCCCOCCOC(=O)c1cccnc1 -11.9%
CCc1cc2c(cc3c(=O)n(CC(=O)N4CCN(c5cc(Cl)ccc5C)CC4)nc(CC)n32)s1 -11.4%
Cc1ccc2nc(COc3cccc(NC(=O)c4ccccc4Cl)c3)cc(=O)n2c1 -12.6%
COc1cccc(NC(=O)c2ccc3nc(CCc4ccccc4)oc3c2)c1 -18.4%
CCOc1ccc(-c2cc3c(=O)n(CC(=O)NCc4ccc(OC)cc4)ccn3n2)cc1 -15.5%
O=C(Nc1ccc(OC(F)(F)F)cc1)C1CCCN(S(=O)(=O)c2ccc(Br)s2)C1 (stereo unspecified) -10.7%
COc1ccc(CCNC(=O)Cn2c(=O)n(-c3ccccc3)c(=O)c3c(C)c(C)sc32)cc1OC -4.98%
COc1cccc(NC(=O)CCNS(=O)(=O)c2ccc3c(c2)oc(=O)n3C)c1 -7.1%
Cc1ccc(N(CC(=O)NCC(C)c2ccccc2)S(=O)(=O)N(C)C)cc1 (stereo unspecified) 2.28%
Cc1ccc(S(=O)(=O)c2c(Nc3cccc(Cl)c3)sc(C(=O)c3ccc4c(c3)OCO4)c2N)cc1 -7.44%
O=C(NC1CC(=O)N(c2ccccc2)C1)c1ccco1 (stereo unspecified) -16.5%
Cc1cccc(NC(=O)Cn2c(C(F)(F)F)nc3ccccc32)c1C 5.17%
CCOC(=O)c1cc2c(=O)n3ccccc3nc2n(CC2CCCO2)c1=NC(=O)c1ccccc1Br (stereo unspecified) -16.4%
COc1cc(NC(=O)c2nn(-c3ccc(C)cc3)c(=O)c3c2c2ccccc2n3C)cc(OC)c1OC -20.9%
CC(=O)Nc1c(C)nn(-c2ccccc2)c1N1CCC(C(=O)Nc2cc(Cl)ccc2C)CC1 1.89%
CCCc1nn2c(=O)cc(COC(=O)c3ccc(NC(=O)C(C)Oc4ccccc4)cc3)nc2s1 (stereo unspecified) -6.74%
COCCNC(=O)CCCN1C(=O)c2ccccc2Sc2ncccc21 -7.98%
NC(=O)C1CCN(C(=O)c2cccc(NC(=O)c3nsc4ccccc34)c2)CC1 -9.51%
Cc1cccc(Nc2cc(C)nc(-n3nc(C)cc3C)n2)c1 -8.54%
Cc1cccc(CC(=O)N2CC(=O)Nc3ccc(F)cc3C2c2ccccc2)c1 (stereo unspecified) -6.7%
Cc1nc(N2CCOCC2)c2c(C(=O)NCc3cccc(Cl)c3)c(C)oc2n1 -10.9%
Cc1ccc(CCNC(=O)C2CCN(c3nnc(-n4cccc4CNc4ccc(C)cc4)s3)CC2)cc1 6.11%
COc1ccc(CNC(=O)CC2Oc3ccc(C)cc3NC2=O)cc1 (stereo unspecified) -16.9%
Brc1ccc2c(c1)NC(c1cccnc1)=NC(c1ccccc1)=N2 -18%
CCc1ccc(NC(=O)CCCc2nnc3n(CCCOC)c(=O)c4sccc4n23)cc1 -9.86%
COc1ccc(-c2cc(-c3ccc(F)cc3)nc3c2COc2ccccc2-3)cc1 -7.39%
Cc1cccc(Cn2c(SCc3ccc(C(=O)N4CCC(C)CC4)cc3)nc3ccncc32)c1 1.12%
